Screening data: PubChem, Sanford-Burnham Center for Chemical Genomics
Rows were chosen to be rich in hits. Some 3% of all compounds tested hit in one or more screens of this group.
PPC-1+TRAIL kill = kills PPC-1 cancer cells in the presence of TRAIL | PPC-1 cells + TRAIL, ATPLite viability luminescence | cell killing (% activity), % at 4 µM or 5 µM | 220,000 compounds, 0.41% hits | AID 1443;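 active = cell killing above 50% in the first pass at 4 µM, then a duplicate retest at 5 µM averaging 50% or more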
SENP7 block = SENP7 protease inhibition | Q9BQF6 | recombinant SENP7, Z-RLRGG-aminoluciferin luminescence, 40 min | inhibition, % at 5 µM | 330,000 compounds, 1.5% hits | AID 434973;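 active = inhibition above about 50% at the single test dose, limit read from the data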
Target sequence (Q9BQF6 706-1050 limits assumed): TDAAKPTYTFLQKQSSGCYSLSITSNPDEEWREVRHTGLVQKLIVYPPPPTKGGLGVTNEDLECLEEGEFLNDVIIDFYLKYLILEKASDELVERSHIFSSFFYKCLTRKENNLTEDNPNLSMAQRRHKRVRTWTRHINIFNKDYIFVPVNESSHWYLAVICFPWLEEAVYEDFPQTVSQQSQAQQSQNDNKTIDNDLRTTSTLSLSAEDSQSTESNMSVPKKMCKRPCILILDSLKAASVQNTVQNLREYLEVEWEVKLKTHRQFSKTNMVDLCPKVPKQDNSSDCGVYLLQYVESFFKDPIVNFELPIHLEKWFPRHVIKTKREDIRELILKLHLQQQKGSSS
TRAIL sens C8 = sensitizes caspase-8 expressing cells to TRAIL; NB7+C8 cells + TRAIL, ATPlite viability luminescence; inhibition (viability loss, TRAIL sensitization), % at 10 µM; 360,000 compounds, 1% hits;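 active = compounds causing at least 50% loss of cell viability in the single-dose screen, relative to plate controls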
SENP6 block = inhibitors of human SENP6 protease. Q9GZR1. inhibition, % at 10 µM. Recombinant SENP6 catalytic domain, aminoluciferin luminescence. AID 2599. 330,000 compounds, 1.8% hits;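 active = inhibition above about 50% at the single tested dose, limit read from the data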
SENP8 block-1 = inhibitors of human SENP8 protease; inhibition, % at 10 µM; purified SENP8, Z-RLRGG-aminoluciferin cleavage, luminescence; 330,000 compounds, 1.2% hits; AID 2540; Q96LD8; in the data active = inhibition above about 50%
SENP8 block-2 = blocks human SENP8 cleavage of Nedd8 substrate; Q96LD8; recombinant SENP8, Nedd8 substrate fluorescence; inhibition, % at 20 µM; 360,000 compounds, 0.64% hits; AID 602440; in the data active = inhibition mostly above about 40%, no sharp cut-off; inactive = mostly below about 27%
SENP8 confirm = human SENP8 inhibition, confirmed | shares compounds with SENP7 block | Recombinant SENP8, Z-RLRGG-aminoluciferin luminescence, 60 min | inhibition, % at 12.5 µM | 6,200 compounds, 40% hits;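 active = mean inhibition across replicates above about 50%, limit read from the data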
SENP6 conf = confirmation of human SENP6 protease inhibitors; shares compounds with SENP7 block; recombinant SENP6, Z-RLRGG-aminoluciferin luminescence; inhibition, % at 12.5 µM; 6,200 compounds, 58% hits; AID 488915
SENP7 conf = confirmation of human SENP7 protease inhibitors | shares compounds with SENP7 block | recombinant SENP7, Z-RLRGG-aminoluciferin luminescence, 40 min | inhibition, % at 12.5 µM | 6,200 compounds, 69% hits | AID 488917
Casp3 select = inhibits human caspase-3 in SENP selectivity test. inhibition, % at 12.5 µM. 6,200 compounds, 60% hits. purified caspase-3, Z-DEVD-aminoluciferin luminescence, 60 min. shares compounds with SENP7 block;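 active = mean inhibition above about 50%, limit read from the data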
Target sequence (P42574 28-227 limits assumed): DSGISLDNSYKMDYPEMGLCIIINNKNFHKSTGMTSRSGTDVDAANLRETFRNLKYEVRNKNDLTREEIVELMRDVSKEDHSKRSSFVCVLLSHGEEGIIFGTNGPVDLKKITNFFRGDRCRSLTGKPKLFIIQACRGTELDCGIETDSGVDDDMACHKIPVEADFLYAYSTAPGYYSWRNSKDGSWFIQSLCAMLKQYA
Luc interf = luminescence interference (SENP counter-screen) | 6,200 compounds, 39% hits | inhibition, % at 12.5 µM | Pre-incubated SENP8/Z-RLRGG-aminoluciferin, luciferase luminescence interference | shares compounds with SENP7 block;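 active = mean inhibition above about 50% when retested at one dose, limit read from the data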
A number is an active result; i = inactive; nt = not tested or not shown; ! = not confirmed by another sample.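 Rule for the calls, unless noted: active = mean inhibition above about 50% in the one-dose retest (limit read from the data); inactive = the rest.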

SMILES	PPC-1+TRAIL kill	SENP7 block	TRAIL sens C8	SENP6 block	SENP8 block-1	SENP8 block-2	SENP8 confirm	SENP6 conf	SENP7 conf	Casp3 select	Luc interf
O=C(Nc1ccc(C(=O)O)cc1)Nc1ccc([N+](=O)[O-])cc1	nt	i	i	i	i	i	nt	nt	nt	nt	nt
COc1cccc(C(=O)/C=C/Nc2ccc(S(=O)(=O)Nc3nc(C)cc(C)n3)cc2)c1	i	i	i	i	i	i	nt	nt	nt	nt	nt
O=S(=O)(O)c1cccc(N=Nc2c(O)ccc3ccccc23)c1	i	92	i	99	94	i	98	99	102	97	96
Cc1c(C(=O)Nc2nnc(C(F)(F)F)s2)oc2ccccc12	i	62	i	i	i	i	53	54	60	59	i
Cc1ccc(Nc2ncnc3c2oc2ccccc23)cc1	i	i	i	66	i	i	i	i	74	i	i
Cn1ccsc1=NC(=O)c1ccc(OC(F)(F)F)cc1	nt	60.9	i	63.2	51.2	i	55.8	58.5	88.2	62.0	66.0
Cc1ccc(C)c(S(=O)(=O)N2CCN(c3nc(-c4cccnc4)nc4ccccc34)CC2)c1	nt	i	i	i	i	i	nt	nt	nt	nt	nt
Cc1ccc(N=Cc2c(O)c3ccccc3oc2=O)cc1F	nt	70.0	i	i	i	i	i	i	i	i	i
CCOC(=O)[C@]12CCC=C1N(Cc1cccc3ccccc13)C(=O)[C@H](CC(=O)NCCCCc1ccccc1)C2	nt	nt	i	nt	nt	i	nt	nt	nt	nt	nt
Nc1ccc2nc(-c3ccccc3)[nH]c2c1	i	i	i	69.6	i	i	61.3	64.8	89.0	89.8	75.6
N=C1/C(=C/c2cccs2)C(=O)N=C2SN=C(SCc3ccccc3)N12	i	i	i	66	i	i	i	59	i	i	i
O=C(O)c1ccc(N/N=C/c2ccc(OC(=O)c3cccc(Cl)c3)cc2)cc1	i	i	i	i	80	i	i	i	i	i	i
COc1cc(NC(=O)C2CSC3(C)CCC(=O)N23)c(OC)cc1Cl (stereo unspecified)	nt	i	i	i	i	i	nt	nt	nt	nt	nt
Cc1cc(C)nc(N2C(=O)CC(C(=O)O)NC2=NCCc2c[nH]c3ccccc23)n1 (stereo unspecified)	i	i	i	i	i	i	nt	nt	nt	nt	nt
CC(C)c1ccc(/C=C/C(=O)O)cc1	i	i	i	i	i	i	nt	nt	nt	nt	nt
Cc1cc(C)c(C2=CC(=O)C[C@H](c3ccc4c(c3)OCO4)C2)c(C)c1	nt	i	i	i	i	i	nt	nt	nt	nt	nt
COc1ccc(-n2nc3cc(N)c(Br)cc3n2)cc1	nt	67.4	i	84.5	74.3	i	i	67.4	88.9	i	i
CCOc1ccc(NC(=O)c2ccc(CN3CCc4ccccc4C3)cc2)cc1	nt	i	i	i	i	i	nt	nt	nt	nt	nt
O=C(c1ccc(F)cc1)c1cc2ccccc2o1	i	66.6	i	83.7	51.5	i	i	i	83.5	57.2	i
O=C(c1ccc([N+](=O)[O-])cc1)N1CCN(c2ncc(Br)cn2)CC1	nt	i	i	i	i	i	nt	nt	nt	nt	nt
CCN1CCN(Cc2ccc(NC(=O)c3ccc(C)c(NC(=O)c4cc(-c5ccc(Br)cc5)n[nH]4)c3)cc2C(F)(F)F)CC1	i	i	i	i	i	i	nt	nt	nt	nt	nt
Cc1ccc(-c2nnc(-c3ccccc3Br)o2)cc1	nt	82.6	58.4	89.7	86.1	i	i	87.9	98.2	74.2	75.9
COc1ccccc1N1CCN(/N=C/c2ccc([N+](=O)[O-])cc2)CC1	nt	64	i	68	54	i	i	i	91	i	i
COc1ccc2c(C#N)c3ccccn3c2c1	i	i	i	50	i	i	i	52	i	i	i
CC12CCC(=O)N1C(C(=O)NNC(=O)COc1cccc(C(F)(F)F)c1)CS2 (stereo unspecified)	nt	i	i	i	i	i	nt	nt	nt	nt	nt
SMILES	PPC-1+TRAIL kill	SENP7 block	TRAIL sens C8	SENP6 block	SENP8 block-1	SENP8 block-2	SENP8 confirm	SENP6 conf	SENP7 conf	Casp3 select	Luc interf
COc1ccc(/C=C/C(=O)NC(=S)N2CCOCC2)cc1	nt	70	i	70	i	i	62	56	83	80	67
CCCCN(CC)c1nc(N)c2c(N)nc(OCC)cc2c1C#N	i	i	i	67	66	i	i	i	i	i	i
CC(=O)c1ccc(S(=O)(=O)NCCC(=O)NC(C)c2ccncc2)cc1 (stereo unspecified)	nt	i	i	i	i	i	nt	nt	nt	nt	nt
COC(=O)c1c(NC(=O)c2ccccc2)sc2c1CC(C)(C)NC2(C)C	i	i	i	i	i	i	nt	nt	nt	nt	nt
Cc1cccc(/C=C/C(=O)c2ccc(N3CCOCC3)cc2)c1	i	92	nt	89	84	nt	i	i	i	55	80
CCOC(=O)CN1C(=O)S/C(=C\c2ccc(-c3cccc(C(=O)O)c3C)o2)C1=O	nt	i	i	55	i	i	i	i	52	i	i
Cc1c(C(=O)N2CCC[C@H]2C(N)=O)oc2c(F)cccc12	nt	i	i	i	i	i	nt	nt	nt	nt	nt
NC(=O)C1CCN(S(=O)(=O)c2cc3c4c(c2)CCN4C(=O)CC3)CC1	nt	i	i	i	i	i	nt	nt	nt	nt	nt
Cc1noc(C)c1C(=O)Nc1nc2ccc(F)cc2s1	nt	100	i	i	99	i	97	100	103	99	i
CCOC(=O)N1CCN(C(=O)CCN2C(=O)/C(=C\c3ccccc3OC)SC2=S)CC1	nt	i	i	i	i	i	nt	nt	nt	nt	nt
Cc1cc(C(=O)Nc2ccc(N3CCCCC3)cc2)no1	i	54	i	i	i	i	i	56	77	81	i
COc1cc(/C=N/NC(=O)c2cncc(Br)c2)cc([N+](=O)[O-])c1O	i	72	i	83	66	i	84	80	96	84	61
Cc1ccccc1/C(N)=N/OC(=O)c1ccc(F)cc1	i	80.8	i	73.9	60.7	i	69.8	71.6	93.2	89.5	75.4
O=C(CCCN1C(=O)/C(=C/c2ccccc2Cl)SC1=S)N1CCCC1	nt	68	i	74	84	i	85	84	88	61	i
Cc1c(C(=O)O)cccc1-c1ccc(/C=C2/NC(=O)N(c3ccccc3)C2=O)o1	i	i	i	64	60	i	i	79	92	i	i
O=C(NNC(=O)c1cncc(Br)c1)c1ccncc1	nt	i	i	i	i	i	nt	nt	nt	nt	nt
CC(NS(=O)(=O)c1ccc(Cl)cc1)C(=O)N1CCOCC1 (stereo unspecified)	nt	i	i	i	i	i	nt	nt	nt	nt	nt
COc1cccc(C(=O)/C=C/Nc2cc(C)ccc2O)c1	i	101	55	92	84	i	i	92	99	72	87
O=C1C(Cl)=C(N2CCCCC2)C(=O)C(Cl)=C1c1cnc(N2CCCCC2)s1	i	i	i	i	i	i	nt	nt	nt	nt	nt
COc1ccc(C(CNC(=O)c2nn(-c3ccccc3)c(=O)c3ccccc23)N2CCOCC2)cc1 (stereo unspecified)	nt	i	i	i	i	i	nt	nt	nt	nt	nt
CN(C)C(=O)Cn1cc(S(=O)(=O)Cc2ccccc2)c2ccccc21	nt	i	i	i	i	i	nt	nt	nt	nt	nt
